The values below come from PubChem BioAssay AID485270 (The Scripps Research Institute Molecular Screening Center, 2010).

Among all 330,000 compounds or so, about 5,800 (1.8%) were called active. Rule as the data show it: active = inhibition mostly above about 38% (no sharp cut-off); inactive = mostly below about 40%. The sample as a whole holds a higher share of actives than the screen did.

In the assay the target is Orexin/Hypocretin receptor type 1 (Homo sapiens) (UniProt O43613). As to the kind of experiment: blocks the human orexin 1 receptor (AID 485270).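 Also: 0% = agonist challenge alone and 100% = reference antagonist.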 The conditions noted are these: OX1R-expressing cells, FRET antagonist read-out; at 6.6 µM; active compounds read high.
Sequence of Orexin/Hypocretin receptor type 1 (Homo sapiens) (O43613 whole entry, looked up): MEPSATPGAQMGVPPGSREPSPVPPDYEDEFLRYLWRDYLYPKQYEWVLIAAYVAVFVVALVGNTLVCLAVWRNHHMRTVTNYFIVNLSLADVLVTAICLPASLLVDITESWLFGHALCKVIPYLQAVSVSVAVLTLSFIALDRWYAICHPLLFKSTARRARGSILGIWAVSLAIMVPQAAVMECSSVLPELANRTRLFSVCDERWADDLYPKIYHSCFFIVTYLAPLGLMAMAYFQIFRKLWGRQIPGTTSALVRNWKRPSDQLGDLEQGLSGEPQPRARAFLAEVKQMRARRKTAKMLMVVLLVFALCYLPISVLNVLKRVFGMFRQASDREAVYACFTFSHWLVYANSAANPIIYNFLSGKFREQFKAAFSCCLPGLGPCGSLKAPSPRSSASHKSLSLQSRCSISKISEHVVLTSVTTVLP
What is called inhibition is the relative decrease from the control value, in per cent. Consider `CC1Cc2ccccc2N1S(=O)(=O)c1cccc(C(=O)OCC(=O)N2CCOCC2)c1` (configuration not stated), for which the inhibition was 7.49% (inactive).
Regarding `Cc1n[nH]c(=O)c2c(NC(=O)COC(=O)c3ncc(Cl)c(Cl)c3Cl)oc(C)c12`, the inhibition is 52.6% (active).
In the case of `COc1cccc(NC(=O)COc2cccnc2[N+](=O)[O-])c1`, the inhibition is 17.9% (inactive).
The figure for `COCC(C)n1c(SCC(=O)NC2CCCCC2C)nc2ccccc2c1=O` (configuration not stated) is 39.7% (active); for `Cc1noc(C)c1S(=O)(=O)N(C)C[C@H]1Oc2ccc(NC(=O)C3CCCCC3)cc2C(=O)N([C@H](C)CO)C[C@@H]1C` it is 3.64% (inactive); for `Cc1cccc(NC(=O)c2sc3nc(N4CCOCC4)c4c(c3c2N)CCCC4)c1` it is 4.35% (inactive).
For `CCOC(=O)C(C)Oc1cccc2c(=O)n(CC(=O)N3CCc4ccccc43)ccc12` (configuration not stated), the inhibition is 12.2% (inactive).
The figure for `O=C(Nc1nnc(C2=COCCO2)o1)c1ccc([N+](=O)[O-])s1` is 88.5% (active); for `Cc1ccsc1C(=O)NNC(=O)COc1ccc(Br)cc1` it is 3.22% (inactive); for `COc1ccc(CCNC(=O)C(=O)NCC2CCCN2S(=O)(=O)c2cccs2)cc1OC` (configuration not stated) it is 17.3% (inactive).
As for `Cn1c(-c2ccco2)nc2cc3ccccc3cc21`, the inhibition was 68.2% (active).
To `CCOc1ccc(OCC)c(NC(=O)CN(C)S(=O)(=O)c2cccc3nsnc23)c1` belongs 41.7% (inactive).
The figure for `O=C(Nn1cnnc1)c1ccc([N+](=O)[O-])cc1` is 22.3% (inactive); for `CCNC(=O)N(CC)C[C@H]1N[C@@](CC)(C(=O)OC)[C@H]2C(=O)N(Cc3ccccc3)C(=O)[C@@H]12` it is -4.57% (inactive); for `COCC(=O)N=Nc1c(O)[nH]c2ccccc12` it is 68.8% (active).
Turning to `O=C(COC(=O)COc1cccc(F)c1)NCC1CCCCC1`, the inhibition was 4.71% (inactive).
With `Cc1ccccc1NC(=O)Cn1c(=O)n(CC2CCCO2)c(=O)c2ccccc21` (configuration not stated), the inhibition was 15.6% (inactive).
As for `O=C(Nc1cccc(NC(=O)c2cccc(F)c2)c1)c1ccccc1`, the inhibition was 16.8% (inactive).
The figure for `CN(CC(=O)O)C(=O)c1ccccc1` is 11.7% (inactive).
The figure for `Cc1ccc(CNC(=O)c2ccc3c(c2)S(=O)(=O)c2ccccc2C3=O)cc1` is 61.7% (inactive); for `COc1ccc(C(=O)C(C)OC(=O)c2cccc(S(=O)(=O)Nc3c(C)n(C)n(-c4ccccc4)c3=O)c2)cc1` (configuration not stated) it is 41.2% (active); for `O=C(Nc1cccnc1Cl)c1cc(-c2cccc(Cl)c2)on1` it is 11.7% (inactive).
For `Cc1ccc(Br)c(NS(=O)(=O)c2cccc(C(=O)N3CCNC(=O)C3)c2)c1`, the inhibition was 3.06% (inactive).
On to `Cc1ccc(NC(=O)c2ccc(Cl)nc2)cc1S(=O)(=O)N1CCOCC1`, for which the inhibition is 5.02% (inactive).
Consider `CC[C@]12c3[nH]c4ccc(Cl)cc4c3CCN1C(=O)[C@@H](CC(=O)NCCCOC)C[C@@H]2C(=O)N1CCN(C(=O)C2CC2)CC1`, for which the inhibition was -3.2% (inactive).
Regarding `C=C(C)C(=O)Nc1cccc(C(C)=O)c1`, the inhibition was 8.59% (inactive).
The figure for `Cc1c(C(=O)OC(C)C)sc(NC(=O)c2cccnc2)c1C#N` is 54.5% (inactive).
The figure for `C=CCC[C@H](Cc1ccc(F)cc1)C(=O)OC[C@H](C)NC(=O)[C@H](CC=C)CC(=O)N(CCO)Cc1ccccc1` is 17.6% (inactive); for `CN(C(=O)CSc1nnc(-c2c[nH]c3ccccc23)o1)C1CCS(=O)(=O)C1` (configuration not stated) it is 16.6% (inactive).
Turning to `O=C(N/N=C/c1ccc(Cl)c(Cl)c1)c1ccc2nc[nH]c2c1`, the inhibition was 31.8% (inactive).
The figure for `c1ccc(-c2nc(NCc3ccco3)c3ccccc3n2)cc1` is 81.6% (active); for `c1ccc2c(CCN3CCNC[C@H]3Cc3cccc4ccccc34)cccc2c1` it is 3.65% (inactive); for `Cc1cccc(NC(=O)C2CCCN(C(=O)Nc3ccc(F)cc3)C2)c1C` (configuration not stated) it is 21.2% (inactive).
To `O=C(NCCc1ccco1)c1ccc(OCc2cn3ccccc3n2)cc1` belongs 8.69% (inactive); to `O=C(Nc1cccc2cccnc12)c1cccc(N2C(=O)CCC2=O)c1`, 92.7% (active); to `COc1ccc(CNC(=O)COC(=O)C(CCSC)N2C(=O)c3ccccc3C2=O)cc1` (configuration not stated), 9.55% (inactive).
To `COc1cc(/C=C/C(=O)OCC(=O)NC2CC2)cc(OC)c1OC` belongs 3.2% (inactive).
Consider `COc1ccc(CCn2c(NCCCN3CCOCC3)nc3c2c(=O)[nH]c(=O)n3C)cc1`, for which the inhibition was 101% (active).
Consider `O=C1c2cccc3cccc(c23)C(=O)N1CCCCCc1n[nH]c(=S)o1`, for which the inhibition was 47.3% (inactive).
For the molecule `Cc1cccc(NC(=O)c2ccc3c(=O)n(CC4CCCO4)c(=S)[nH]c3c2)c1` (configuration not stated), the inhibition is 17.1% (inactive).
Consider `CC1O[C@@H](OC2C(O)C(C)O[C@H](OC(=O)[C@]34CCC(C)(C)C[C@H]3C3=CCC5[C@@]6(C)CC(O)C(O[C@@H]7OC(CO)C(O)[C@@H](O)[C@@H]7O)[C@@](C)(C(=O)O)C6CC[C@@]5(C)[C@]3(CO)CC4)C2O[C@H]2OC(C)[C@@H](O[C@@H]3OCC(O[C@@H]4OC(CO)C(O)[C@H](O)C4O)[C@@H](O)[C@@H]3O)[C@H](O)C2O)C(O)C(O)C1O` (some centres not stated), for which the inhibition was 10.6% (inactive).
The figure for `Cc1nc2nc(SCC(=O)c3ccccc3)[nH]c2cc1Br` is 9.22% (inactive); for `CCCCC(=O)Nc1cc(C)c2c(=O)oc3ccccc3c2n1` it is 1.27% (inactive); for `COc1ccc(CNC(=O)C[C@H]2C[C@H](C(=O)N3CCOCC3)[C@@]3(C)c4[nH]c5cc(CCC(=O)N(C)C)ccc5c4CCN3C2=O)cc1OC` it is 1.77% (inactive).
`COc1ccc2nc3n(c(=O)c2c1)-c1cc(C)ccc1C(=O)NC3Cc1ccc(O)cc1` (configuration not stated): the inhibition was 4.12% (inactive).
The figure for `COc1ccccc1N1CCN(C(=O)c2cc3c(-c4ccc(Cl)cc4)nn(C)c3s2)CC1` is 2.56% (inactive); for `CN=C1C=C/C(=N/N=c2\ccn(O)cc2C)C=C1C` it is 58.6% (active).
The figure for `NS(=O)(=O)c1ccc(CNC(=S)NC(=O)c2ccco2)cc1` is 4.56% (inactive); for `Cn1nc(-c2ccc(Cl)cc2)c2cc(C(=O)NCc3ccco3)sc21` it is 56.6% (active); for `COc1ccccc1/C=N/Nc1nc(C)c(C(C)=O)s1` it is 13.4% (inactive).
The figure for `Cc1ccc(C(=O)O/N=C(\N)c2ccccn2)cc1Cl` is 14.1% (inactive); for `Cc1cccc(NC(=O)NC(=S)NC(=O)c2ccccc2)c1` it is 39.1% (inactive); for `CC(=O)C[C@H](O)CC(=O)[C@@H]1OC(=O)[C@@H](C)C/C=C\Cc2ccccc21` it is 0.77% (inactive).
As to `COc1cc(OC)cc(-c2c(C#Cc3ccsc3)c3cc(-c4ccc(OC)cc4F)ccc3n2C)c1`, the inhibition was 9.29% (inactive).
Turning to `COCCNC(=S)N/N=C/c1c(C)[nH]c2ccccc12`, the inhibition was 9.28% (inactive).
On to `Cc1cc(C(=O)Nc2nnc(C3CC3)s2)c(C)s1`, for which the inhibition is 7.15% (inactive).
The figure for `Cn1nnnc1SCC(=O)Nc1nc2ccccc2s1` is 14.3% (inactive).
As to `O=C(CCNC(=O)c1ccccc1)NN=Cc1ccc(Br)o1`, the inhibition was 13.7% (inactive).
The figure for `Cc1cc(C)cc(NC(=O)C2CCCN2S(=O)(=O)c2cccc3cccnc23)c1` (configuration not stated) is 89.3% (active); for `O=C(NNC(=O)c1ccc(Cl)nc1)c1ccc(Br)cc1` it is 8.95% (inactive); for `COc1ccccc1C(=O)COC(=O)COc1ccc(C#N)cc1` it is 5.7% (inactive).
Turning to `CN(CCc1ccccc1)C(=O)c1cccc(NC(=O)Cc2ccc([N+](=O)[O-])cc2)c1`, the inhibition was 14.3% (inactive).
To `CC(C)(C)c1cnnn1-c1ccc([N+](=O)[O-])cc1` belongs 29.6% (inactive); to `COc1ccc(Nc2oc(-c3ccccc3Cl)nc2C#N)cc1`, 29.4% (inactive); to `Cc1noc(C)c1S(=O)(=O)N(CC(=O)NCc1ccc(Cl)cc1)c1ccc2c(c1)OCO2`, 80.7% (active).
For the molecule `COc1cccc(CNC(C)C(=O)Nc2ccc(S(=O)(=O)N3CCCC3)cc2)c1` (configuration not stated), the inhibition is 2.03% (inactive).
With `COc1ccc(C2=Nn3c(nnc3-c3ccccc3OC)SC2)cc1OC1CCCC1`, the inhibition was 11.2% (inactive).
To `CCCOc1ccc(Cn2c(O)cc(=O)[nH]c2=O)cc1` belongs 6.66% (inactive); to `Cc1cc(C(=O)OCC(=O)N2C(C)CCCC2C)c2ccccc2n1` (configuration not stated), 10.9% (inactive); to `O=C(NCCCN1CCOCC1)c1cn(-c2ccccc2)nc1-c1ccc(F)cc1`, 1.24% (inactive).
Turning to `COc1cccc(/C=C/c2ccc3ccccc3n2)c1OC(C)=O`, the inhibition is 92% (active).
The figure for `COc1cc(Cl)ccc1OCc1cc(C(=O)N2CC[C@@H]3CCCC[C@H]3C2)no1` is -0.82% (inactive).
To `C#CCOCCOCCOCCNc1nc(N2CCN(C(=O)[C@H](CO)n3cc([C@@H](N)C(C)C)nn3)CC2)nc(N2CCN(C(=O)[C@H](CCC(=O)O)n3cc([C@@H](N)[C@H](C)CC)nn3)CC2)n1` belongs 3.25% (inactive); to `COC(=O)[C@]1(C)N[C@H](CN(C)C(=O)c2ccc(C(C)(C)C)cc2)[C@@H]2C(=O)N(C)C(=O)[C@@H]21`, 6.6% (inactive).
As to `O=C(Nc1cccc(S(=O)(=O)N2CCCC2)c1)c1cncc(Br)c1`, the inhibition is -1.91% (inactive).
To `COC(=O)Cn1c2ccc(C)cc2c2nc(C)sc21` belongs 11.6% (inactive).
On to `COc1ccccc1CNC(=O)COC(=O)c1cccs1`, for which the inhibition was 2.2% (inactive).
Take `COc1cccc(NC(=O)CN(C)C(=O)c2ccccc2CCc2ccccc2)c1`: the inhibition is 67.5% (active).
For the molecule `CCCSc1ccc([C@H]2N[C@@](Cc3ccccc3)(C(=O)OC)[C@H]3C(=O)N(C)C(=O)[C@@H]23)cc1`, the inhibition was 8.14% (inactive).
The figure for `COc1cc(C2CC(=O)Oc3cc(OC)c(OC)c(OC)c32)cc(OC)c1OC` (configuration not stated) is 5.32% (inactive); for `O=C(CNC(=O)c1ccccc1)Oc1ccc([N+](=O)[O-])cc1` it is 19.6% (inactive).
To `Cc1nn(C)cc1/C=N/NC(=O)c1sc2ccccc2c1Cl` belongs 72.5% (active); to `O=C(NN=C1CCC(=NNC(=O)c2cccnc2)CC1)c1cccnc1`, 1.73% (inactive); to `O=C1CCC[C@@H]2CC(N3CCCCC3)C[C@@H]3CCN1[C@H]23` (some centres not stated), 5.93% (inactive).
On to `CC(NCC(=O)Nc1ccccc1C(=O)NC1CC1)c1ccccc1Cl` (configuration not stated), for which the inhibition was 29.4% (active).
To `CCOC(=O)C1=C(C)NC(=O)N(C(C)=O)C1c1ccc(Cl)cc1` (configuration not stated) belongs 12.3% (inactive); to `O=C(CNC(=O)c1n[nH]c2ccccc12)Nc1cc(Cl)ccc1Cl`, 11.3% (inactive).
